# Experimental data published in PubChem BioAssay AID588819 (The Scripps Research Institute Molecular Screening Center, 2011).
# In all, about 360,000 compounds went through this assay and about 320 (0.089%) were called active. The sample as a whole holds a higher share of actives than the screen did. Values without a mark were called inactive. Cut-off read from the data, not from the text of the source: active = activation above about 19% (passing the limit was not always enough); inactive = the rest.
# Molecular target: Muscarinic acetylcholine receptor M1 (Homo sapiens) (UniProt P11229)
# Assay: CHRM1 PAMs potentiating acetylcholine calcium signal – CHO-K1 cells, Fluo-8 calcium fluorescence, 1536-well, primary screen (AID 588819)
# Conditions: CHO-K1 hM1, Fluo-8 calcium fluorescence, ACh EC20; at 3 µM; hits give high values; 0% = ACh EC20, 100% = maximal ACh
# Sequence of Muscarinic acetylcholine receptor M1 (Homo sapiens) (P11229 whole entry, looked up): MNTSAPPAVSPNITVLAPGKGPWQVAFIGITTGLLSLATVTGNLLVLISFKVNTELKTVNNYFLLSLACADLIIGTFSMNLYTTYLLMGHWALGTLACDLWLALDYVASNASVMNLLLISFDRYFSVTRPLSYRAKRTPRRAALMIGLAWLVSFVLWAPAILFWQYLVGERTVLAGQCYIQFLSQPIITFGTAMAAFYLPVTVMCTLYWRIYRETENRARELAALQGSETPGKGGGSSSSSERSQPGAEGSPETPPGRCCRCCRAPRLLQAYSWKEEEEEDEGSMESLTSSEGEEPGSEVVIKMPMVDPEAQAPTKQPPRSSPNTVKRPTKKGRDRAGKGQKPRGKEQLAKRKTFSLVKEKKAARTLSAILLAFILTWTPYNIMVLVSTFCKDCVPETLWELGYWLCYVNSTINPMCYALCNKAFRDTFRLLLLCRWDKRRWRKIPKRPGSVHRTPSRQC
row,Compound,activation
1,CCN(CC)C(=O)CSc1ncnc2c1cnn2-c1ccccc1,1.79%
2,Cc1nc2ccc(NC(=O)c3cccc(S(=O)(=O)N4CCOCC4)c3)cc2s1,3.59%
3,O=C(CN1C(=O)C2C3C=CC(C3)C2C1=O)NCC1COc2ccccc2O1 (centres undefined),19.5% (active)
4,CCOc1ccc(-c2cc(C(=O)N/N=C/c3ccc(O)cc3)c3ccccc3n2)cc1,9.09%
5,COc1ccc(NC(=O)CN(C)C(=O)CC2CCCCC2)cc1,15.3%
6,CN(c1ccccc1)S(=O)(=O)c1cccc(C(=O)NNC(=O)c2ccncc2)c1,1.76%
7,O=C(c1cncc(Br)c1)N1CCN(c2ccc([N+](=O)[O-])cc2)CC1,-20%
8,Nc1nnnn1/N=C/c1cc([N+](=O)[O-])ccc1O,26.2% (active)
9,NC(=O)C1CCN(Cc2nc3c(Br)cc(Br)cc3c(=O)[nH]2)CC1,8.06%
10,O=S(=O)(Nc1ccccc1)c1ccc(NS(=O)(=O)c2cccs2)cc1,11.7%
11,COCCNC(=O)C1CCN(C(=O)C2CC(=O)N(c3ccc(C)cc3)C2)CC1 (centres undefined),29.5% (active)
12,Cc1ccc(NC(=O)CSc2nn3c(=O)c(C)nnc3s2)cc1Cl,10.6%
13,O=c1[nH]c(CN2CCN(S(=O)(=O)c3ccc4c(c3)OCCO4)CC2)nc2sc3c(c12)CCCC3,12.9%
14,CC(C)c1ccc2c(c1)c(SC(C)(C)C)c(CC(C)(C)C(=O)O)n2Cc1ccc(Cl)cc1,-0.45%
15,COc1ccc(C(=O)Nc2ccccc2C(=O)NCc2ccco2)cc1,30.1% (active)
16,CC1(c2nnc(-c3ccncc3)o2)CC(c2cccnc2)=NO1 (centres undefined),-4.79%
17,O=[N+]([O-])c1c(NCCO)cc(Sc2nc3ccccc3s2)c2nonc12,1.97%
18,Cc1cccc2c1N(CCOc1ccccc1)C(=O)C2=O,8.27%
19,CCCCN(C)c1ccc([N+](=O)[O-])cc1,-3.31%
20,COC(=O)c1ccc2nc(-c3ccc(OC)c(OC)c3)c(Cc3ccccc3)n2c1,2.75%

row,Compound,activation
1,CC(=O)C1=C(C)NC(=O)NC1c1cc(Br)ccc1OCC#N (centres undefined),13.1%
2,C=Cn1c(C(=O)O)ccc1-c1ccc(OC)cc1,-16.6%
3,CNC(=O)c1nnc(Cc2ccc(Cl)cc2)o1,5.02%
4,O=C(CCC(=O)N1CCN(S(=O)(=O)c2ccc(Cl)cc2)CC1)NCc1cccc(C(F)(F)F)c1,-4.55%
5,CCOC(=O)C1(Cc2cccc(OC)c2)CCCN(S(=O)(=O)c2cccnc2)C1 (centres undefined),6.27%
6,O=C(NCc1ccccc1)C1=C[C@@H](c2ccccc2)C[C@@H](OCCCCO)O1,19.5%
7,CCCc1cc(=O)n2[nH]c(C)c(-c3ccc(Cl)cc3)c2n1,12.2%
8,CCCC(C)NC(=O)C1CCN(C(=O)C2CC(=O)N(c3ccc(C)cc3)C2)CC1 (centres undefined),14.6%
9,CSc1ccccc1C(=O)Nc1cccc(C(C)=O)c1,-2.71%
10,CC(=NNC(=O)c1ccncc1)c1ccc(Cl)c(Cl)c1,-2.62%
11,Cc1ccc(C(O)P(=O)(OC(C)C)c2ccc(N(C)C)cc2)cc1 (centres undefined),9.51%
12,OC(c1nc2ccc(F)cc2[nH]1)C(O)c1nc2ccc(F)cc2[nH]1 (centres undefined),3.09%
13,CCCCNC(=O)OC(C)CNC(=O)OC (centres undefined),4.6%
14,O=C(Cn1cnc2ccccc2c1=O)NCC1COc2ccccc2O1 (centres undefined),3.11%
15,O=c1[nH]c2ccc(S(=O)(=O)N3CCCC3)cc2[nH]1,2.57%
16,COc1cccc(Cn2cnc3c([N+](=O)[O-])c(C)c(C)cc32)c1,-0.11%
17,COc1ccccc1C(=O)NCC(=O)OCC(=O)Nc1nnc(-c2ccccc2)o1,7.11%
18,Cc1ccccc1CSCCNC(=O)c1ccc(Cl)c(S(=O)(=O)N2CCOCC2)c1,-5.71%
19,CCC(C)NCCOCCOc1ccc(Br)cc1C (centres undefined),-26.7%
20,CCOC(=O)c1cc2occc2n1CC(=O)N1CCN(C(=O)c2ccco2)CC1,0.31%

row,Compound,activation
1,CC(C)(C)NC(=O)CN(C(=O)c1ccc(Cl)nc1)c1cccc2ccccc12,2.85%
2,Cc1ccc(CSCC(=O)N(C)CC(=O)Nc2cccc(F)c2)cc1,11.3%
3,COc1ccc(NS(=O)(=O)c2ccc(NC(=O)c3ccc(N(C)S(C)(=O)=O)cc3)cc2)cc1,8.88%
4,CCCC(=O)N1CCN(c2nnc(-c3ccc(C)cc3)c3ccccc23)CC1,-14.5%
5,COc1ccc(CNC(=O)COC(=O)CCS(=O)(=O)c2ccc(C)cc2)cc1OC,4.46%
6,CSc1nc(C)cc(SC(C(C)=O)C(=O)Nc2ccccc2)n1 (centres undefined),23.1% (active)
7,COCCn1c(SCC(=O)Nc2ccccc2F)nc2c(c1=O)SCC2,7.02%
8,CC(Sc1ncnc2c1cnn2-c1ccccc1)C(=O)Nc1ccc(N2CCOCC2)cc1 (centres undefined),25.3% (active)
9,CCOCCOC(=O)C1=C(C)NC(=O)NC1c1ccc2c(c1)OCO2 (centres undefined),6.2%
10,COCCn1c(SCC(=O)N2CCCCCC2)nc2c(c1=O)SCC2,26.5% (active)
11,Cc1ccc(NC(=O)Cn2cccc2C2=NC(c3ccccc3)CO2)c(C)c1 (centres undefined),6.3%
12,CCc1ccc(NC(=O)CC2C(=O)NCCN2C(=S)Nc2ccccc2)cc1 (centres undefined),7.43%
13,COc1ccccc1N(CCOc1ccccc1)S(=O)(=O)c1ccccc1,0.89%
14,Cc1nc(-c2ccc(F)cc2)c(CC(=O)Nc2cc(S(=O)(=O)N3CCCCC3)ccc2C)s1,14.8%
15,O=C(CSc1ccccc1)Nc1nnc(/C=C/c2ccccc2)s1,32.8% (active)
16,Cn1c(SCC(=O)N2CCCCC2)nc2c(c1=O)SCC2,-5.48%
17,Cc1ccc(S(=O)(=O)N2CCC(C(=O)N[C@@H](C)C(=O)NCc3ccccc3)CC2)cc1,3.35%
18,Cc1ccnc2nc(C(=O)Nc3nnc(-c4ccccc4)o3)nn12,3.22%
19,COc1ccc(N2CCC(CNC(=S)Nc3c(C)cccc3C)C2)cc1 (centres undefined),-4.84%
